Bioassay records deposited in PubChem BioAssay by University of Kansas High Throughput Screening Laboratory.
mHTT CaM bind = mutant huntingtin-calmodulin interaction inhibitors – biochemical, AlphaScreen, primary screen; P42858; AlphaScreen His-mHTT/GST-CaM binding, luminescence; inhibition, % at 15 µM; 3.6% of 190,000 active; AID 1671202, 2021;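 also: 0% = both proteins with DMSO and 100% = one protein alone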
Target sequence (P42858 whole entry, looked up, stated change not applied): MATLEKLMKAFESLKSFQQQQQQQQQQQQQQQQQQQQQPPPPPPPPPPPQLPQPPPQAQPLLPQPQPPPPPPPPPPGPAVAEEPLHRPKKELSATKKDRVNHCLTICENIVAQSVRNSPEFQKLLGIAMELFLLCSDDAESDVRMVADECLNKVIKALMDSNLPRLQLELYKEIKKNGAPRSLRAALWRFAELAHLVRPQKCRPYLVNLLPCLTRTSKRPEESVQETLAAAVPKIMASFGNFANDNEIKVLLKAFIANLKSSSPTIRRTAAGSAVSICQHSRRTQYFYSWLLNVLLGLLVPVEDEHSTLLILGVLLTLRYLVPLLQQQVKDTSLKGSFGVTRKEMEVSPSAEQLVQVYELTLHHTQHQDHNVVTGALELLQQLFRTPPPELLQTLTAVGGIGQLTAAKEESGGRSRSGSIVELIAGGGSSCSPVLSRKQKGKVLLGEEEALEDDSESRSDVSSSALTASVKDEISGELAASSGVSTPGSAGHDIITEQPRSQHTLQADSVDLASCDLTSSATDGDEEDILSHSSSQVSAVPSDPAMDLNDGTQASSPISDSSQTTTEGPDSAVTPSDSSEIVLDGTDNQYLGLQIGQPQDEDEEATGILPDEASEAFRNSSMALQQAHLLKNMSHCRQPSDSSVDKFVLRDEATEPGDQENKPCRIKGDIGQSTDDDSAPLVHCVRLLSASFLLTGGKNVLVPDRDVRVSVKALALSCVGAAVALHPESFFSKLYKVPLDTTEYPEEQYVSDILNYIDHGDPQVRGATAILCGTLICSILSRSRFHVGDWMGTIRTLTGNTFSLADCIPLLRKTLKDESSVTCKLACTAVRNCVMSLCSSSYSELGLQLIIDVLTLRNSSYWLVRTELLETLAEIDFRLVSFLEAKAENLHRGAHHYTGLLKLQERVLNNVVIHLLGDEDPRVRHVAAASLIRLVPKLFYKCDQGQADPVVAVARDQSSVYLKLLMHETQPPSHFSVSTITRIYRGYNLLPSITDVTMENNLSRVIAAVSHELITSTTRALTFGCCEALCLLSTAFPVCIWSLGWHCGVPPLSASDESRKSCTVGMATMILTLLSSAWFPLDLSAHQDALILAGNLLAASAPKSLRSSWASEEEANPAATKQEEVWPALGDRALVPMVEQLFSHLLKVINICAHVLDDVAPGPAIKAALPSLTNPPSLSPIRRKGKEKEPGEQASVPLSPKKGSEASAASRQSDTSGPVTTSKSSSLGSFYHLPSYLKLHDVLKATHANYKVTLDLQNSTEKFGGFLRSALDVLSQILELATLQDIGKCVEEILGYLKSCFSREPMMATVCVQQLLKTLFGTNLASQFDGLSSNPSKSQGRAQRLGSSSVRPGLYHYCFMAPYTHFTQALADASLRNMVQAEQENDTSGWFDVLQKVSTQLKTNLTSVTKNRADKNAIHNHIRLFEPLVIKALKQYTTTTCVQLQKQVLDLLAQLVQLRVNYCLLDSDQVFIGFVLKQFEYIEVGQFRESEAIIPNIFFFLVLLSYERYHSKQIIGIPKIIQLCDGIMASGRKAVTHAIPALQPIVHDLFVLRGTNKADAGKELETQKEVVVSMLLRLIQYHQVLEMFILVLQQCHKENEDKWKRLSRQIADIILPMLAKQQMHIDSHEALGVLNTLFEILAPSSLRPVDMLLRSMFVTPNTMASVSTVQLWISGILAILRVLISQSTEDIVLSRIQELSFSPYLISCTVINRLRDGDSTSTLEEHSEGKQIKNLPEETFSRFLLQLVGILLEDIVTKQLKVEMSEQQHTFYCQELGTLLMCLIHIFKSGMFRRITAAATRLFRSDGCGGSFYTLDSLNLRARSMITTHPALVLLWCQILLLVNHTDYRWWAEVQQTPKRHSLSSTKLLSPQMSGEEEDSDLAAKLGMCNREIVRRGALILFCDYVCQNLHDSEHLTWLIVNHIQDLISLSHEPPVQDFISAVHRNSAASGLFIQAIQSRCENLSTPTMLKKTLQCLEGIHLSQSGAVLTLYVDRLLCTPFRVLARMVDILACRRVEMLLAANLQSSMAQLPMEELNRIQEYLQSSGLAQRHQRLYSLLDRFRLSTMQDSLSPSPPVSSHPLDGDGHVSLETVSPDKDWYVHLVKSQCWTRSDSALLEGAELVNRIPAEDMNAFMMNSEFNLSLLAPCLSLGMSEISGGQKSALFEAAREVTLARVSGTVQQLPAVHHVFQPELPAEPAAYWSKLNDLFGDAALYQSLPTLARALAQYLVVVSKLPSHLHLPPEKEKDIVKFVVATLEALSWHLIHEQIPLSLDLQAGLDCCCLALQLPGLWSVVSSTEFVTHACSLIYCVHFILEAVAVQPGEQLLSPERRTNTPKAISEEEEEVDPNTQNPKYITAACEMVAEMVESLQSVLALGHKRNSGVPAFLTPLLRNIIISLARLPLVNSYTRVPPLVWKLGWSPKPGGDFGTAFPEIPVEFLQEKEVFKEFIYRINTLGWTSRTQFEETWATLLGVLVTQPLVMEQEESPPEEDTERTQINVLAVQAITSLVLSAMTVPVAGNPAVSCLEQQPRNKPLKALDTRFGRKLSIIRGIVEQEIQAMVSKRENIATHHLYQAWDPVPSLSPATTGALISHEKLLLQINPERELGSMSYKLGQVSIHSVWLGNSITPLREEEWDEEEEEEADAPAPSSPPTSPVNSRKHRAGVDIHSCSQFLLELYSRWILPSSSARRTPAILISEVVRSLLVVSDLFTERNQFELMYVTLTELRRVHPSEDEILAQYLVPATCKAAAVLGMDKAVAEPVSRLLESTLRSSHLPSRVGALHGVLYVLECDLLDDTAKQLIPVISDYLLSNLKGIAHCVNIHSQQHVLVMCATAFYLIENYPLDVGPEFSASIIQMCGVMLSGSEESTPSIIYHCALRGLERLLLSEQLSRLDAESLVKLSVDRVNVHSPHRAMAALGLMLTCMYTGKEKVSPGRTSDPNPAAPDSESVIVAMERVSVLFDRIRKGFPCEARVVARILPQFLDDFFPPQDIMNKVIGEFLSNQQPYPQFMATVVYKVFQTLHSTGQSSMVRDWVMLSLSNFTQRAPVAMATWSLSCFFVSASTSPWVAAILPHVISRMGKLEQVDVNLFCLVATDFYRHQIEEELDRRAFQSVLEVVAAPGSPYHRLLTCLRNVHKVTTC
Pf apPOL block = Pf-apPOL inhibitors, biochemical, fluorescence. Recombinant Pf-apPOL, molecular beacon fluorescence, 1.5 h. inhibition, % at 10 µM. 0.25% of 210,000 active. AID 1794808, 2022
* = called active by the depositor; / = no result shown; + = active, no number; ! = not confirmed by another sample. Only some compounds are listed: those with a hit (about 3.6% of all), similar ones and a draw of the others. Rule as the data show it: active = inhibition above about 50%; inactive = the rest.

SMILES	mHTT CaM bind	Pf apPOL block
O=C(/C=C/c1ccccc1)N1CCN(C2=NS(=O)(=O)c3ccccc32)CC1	6.0	-1.9
CCN(CC)C(=NS(=O)(=O)c1cc(C)ccc1C)c1ccccc1	6.0	3.1
Cc1ccc(CN2CCC(C(=O)N(CCc3ccccc3)Cc3ccccc3)CC2)o1	58.0*	0.9
CC(=O)Nc1ccc(-c2noc(C3CCCN(C(=O)CCc4ccccc4)C3)n2)cc1 (centres undefined)	0.8	1.2
Cc1ccc(C2C(=C(O)c3ccccc3)C(=O)C(=O)N2CCCC(=O)O)cc1 (centres undefined)	0.5	-9.6
COc1cccc2cc(C(=O)Nc3sc(-c4ccccc4)cc3C(N)=O)oc12	-35.7	0.1
NC(N)=NS(=O)(=O)c1ccc(NC(=O)C2CCCCC2)cc1	1.6	-0.6
Fc1ccc(C2Nc3ccc(Br)cc3C3C=CCC32)cc1 (centres undefined)	15.0	-0.8
COc1ccc(/C=C2/N=C(c3ccccc3I)OC2=O)cc1OC	2.0	-17.6
Nc1ccc2nc(-c3ccccc3Br)[nH]c2c1	57.0*	8.5
CCN1C(=O)C2(SCCN2C(=O)C2CCCC2)c2cc(F)ccc21 (centres undefined)	55.2*	0.9
CCn1c(C2CCN(Cc3ccccn3)C2)nc2cccnc21 (centres undefined)	99.7*	-43.6
O=C(c1ccco1)N1CCN(c2nc3ccc([N+](=O)[O-])cc3s2)CC1	-4.2	4.3
COc1ccc(CNC(=O)C2CCN(Cc3ccc(Cl)cc3)CC2)cc1	-1.5	-0.2
COC(=O)c1cnc2nc(C)ccc2c1Nc1cccc(Br)c1	14.5	-19.3
CC1NC2(C(=O)N(C/C=C/c3ccccc3)c3ccccc32)C2C(=O)N(c3ccccc3)C(=O)C12 (centres undefined)	47.0	3.4
CCS(=O)(=O)N1CCC2(CC1)CC(=O)c1ccccc1O2	-20.9	-1.7
CCc1ccccc1N(CC(=O)NC1CCCCCC1)S(C)(=O)=O	1.1	8.2
Cc1ccccc1Cn1cc(SCC(=O)N2CCOCC2)c2ccccc21	30.0	1.1
COc1cc(Sc2ccccc2[N+](=O)[O-])ccc1N	54.8*	1.3
O=C(O)CNC(=O)c1ccccc1	-7.6	-7.6
CC(=O)N(c1ccccc1)C1(C(=O)NC2CCCCC2)CCCCC1	1.0	-7.9
O=C1Nc2ccccc2/C1=N\N1CCN(C2c3ccccc3-c3ccccc32)CC1	+	/
Cc1ccc(C)c(C(=O)N2CCC(c3nc(C(=O)N4CCCCC4)c(C)o3)CC2)c1	5.5	0.1
O=C(NC(c1ccc(Cl)cc1)c1ccc2cccnc2c1O)c1ccccc1 (centres undefined)	100.0*	-1.5
SMILES	mHTT CaM bind	Pf apPOL block
O=C(Nc1nc2c(s1)CN(S(=O)(=O)C=Cc1ccccc1)CC2)c1cnccn1	71.0*	24.4
Cc1ccc(C2CC(c3ccccc3Cl)=NN2C(=O)CN(C)C(=O)C2CC2)cc1 (centres undefined)	88.2*	0.6
COc1ccc(C(=O)Nc2ccc(F)cc2)cc1	-3.3	2.0
COc1cccc2c1OC(c1ccc(F)c(F)c1)N1N=C(c3ccco3)CC21 (centres undefined)	14.0	-18.0
O=C(CSc1nnc2c(n1)[nH]c1ccccc12)Nc1ccccc1	5.0	33.8
CC(C)CC(NC(=O)c1ccco1)C(=O)O (centres undefined)	-2.4	61.3*
Cc1ccc(S(=O)(=O)NC(=O)NCc2csc3ccc(Cl)cc23)cc1	/	-1.9
O=C1NCCCn2cc(S(=O)(=O)Nc3ccccc3)cc21	7.9	20.5
Cc1ccc(-n2ccnc(NC(=O)c3cccc(F)c3)c2=O)cc1C	12.2	-1.4
O=C(O)c1cccc2c1NC(c1ccc([N+](=O)[O-])cc1)C1CC=CC21 (centres undefined)	66.5*	-4.7
CC1CCCCN1CC(O)COc1ccc(C23CC4CC(CC(C4)C2)C3)cc1 (centres undefined)	100.2*	0.1
COc1ccc(-c2ccc(C(=O)N3CCc4ccccc4C3)s2)c(OC)c1OC	83.4*	-5.2
O=C1C(Nc2ccc(O)cc2)=CC(=NS(=O)(=O)c2cccs2)c2ccccc21	94.0*	1.6
COc1ccc(-c2nnc(NC(=O)c3ccc(OC)c(OC)c3)o2)cc1	50.0*	-7.1
COc1ccc(CCNC(=O)CCN2N=C(c3ccc(C)cc3)CCC2=O)cc1OC	87.0*	-16.4
Cc1cc(OCC(=O)NC(C)c2ccccc2)ccc1Cl (centres undefined)	-3.5	3.2
COCCC[n+]1c(C)csc1Nc1c(C)cc(C)cc1C	/	-6.6
CCn1c2ccccc2c2cc(NC(=O)COC)ccc21	16.9	-1.1
COc1ccc(S(=O)(=O)Nc2cc3sc(=O)oc3c3ccccc23)cc1	100.3*	4.2
O=c1oc(-c2cccc([N+](=O)[O-])c2)nc2c(Br)cc(Br)cc12	-1.0	3.0
CCN1c2ccccc2-n2cccc2C12CCN(C(=O)Nc1cc(C)ccc1C)CC2	0.5	-2.1
CCOc1ccc(C(=O)Nc2ccc([N+](=O)[O-])cc2OC)cc1Cl	-3.5	-2.6
COc1ccc(C)cc1NC(=O)N1CCn2cccc2C1Cc1ccccc1 (centres undefined)	48.1	-5.2
CSc1cccc(NC(=S)N2CCC(CC3CCN(C(=S)Nc4cccc(SC)c4)CC3)CC2)c1	/	-5.8
COc1ccc(N2CC(c3nnc(NC(=O)c4ccc(Cl)cc4)o3)CC2=O)cc1 (centres undefined)	-2.0	-4.8
SMILES	mHTT CaM bind	Pf apPOL block
Cc1ccc(-c2csc(Nc3ccc(F)cc3)n2)cc1C	14.5	-5.8
CCCCC(=O)NC(c1ccccc1)c1cc(Cl)c2cccnc2c1O (centres undefined)	22.0	10.9
COC(=O)c1ccc(NCc2cccs2)cc1	-10.9	-3.3
CCn1c(=O)oc2cc(-c3noc(-c4cc(F)ccc4F)n3)ccc21	3.2	-1.0
Cc1nc(NCCNS(=O)(=O)c2ccc(Cl)c(Cl)c2)cc(N2CCOCC2)n1	-12.8	-7.5
COc1ccc(C2=N/C(=C/c3cc(Br)ccc3OC)C(=O)O2)cc1	-5.0	-7.7
O=C(Nc1ccccc1)c1cc2c(s1)CN(C1CCCC1)C2	-3.7	-5.4
CCCCCCCCCCCC1SCC(C(=O)O)N1C(C)=O (centres undefined)	/	33.8
Cc1cc(C)n2nc(SC(C)C(=O)NC3CC3)nc2n1 (centres undefined)	-15.0	-1.6
COc1ccc(N=C(N)C(C#N)=Cc2[nH]c3ccccc3c2O)cc1	69.0*	2.5
c1csc(C2Nc3ccccc3-c3nc4ccccc4n32)c1 (centres undefined)	-16.0	-5.6
CCN1CCC2(CC1)N=C(c1ccc(C)cc1)CC(c1cc(Br)ccc1O)N2 (centres undefined)	64.8*	-2.3
O=[N+]([O-])c1cc(C(F)(F)F)cc([N+](=O)[O-])c1Sc1nnnn1-c1ccccc1	100.0*	3.6
O=C(c1ccc(F)cc1)N(Cc1cc(-c2cccs2)on1)C1CC1	-8.8	0.1
COc1cc(C(=O)Nc2c3c(nn2-c2ccc(C)cc2C)CSC3)cc(OC)c1OC	-2.0	-6.8
Cc1ccc(CNC(=O)CN(C)S(=O)(=O)c2ccc3[nH]c4c(c3c2)CCCC4)cc1	32.5	-0.8
